Laboratory results reported in the supplement of paper PMC9950053.
Counter-ions that a name gives are not always drawn.

system: Danio rerio larvae (5 dpf); experiment: startle (activity period 16 minus period 15, 20-s interval sound) minus DMSO control (percentage points); higher = stronger startle response than DMSO larvae; conditions: 10 µM; exposure time: 3 h pre-incubation + 3 h imaging
Protocol: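 Wild-type 5 dpf zebrafish larvae (n=48 per drug, 96-well plates, 28.5 °C) were exposed to Tocris FDA-approved library compounds at 10 µM (0.1% DMSO) for 3 h before and 3 h during imaging. Images were taken every 6 s during visual and acoustic stimuli, and larvae were tracked with Z-LaP Tracker. Each measure is the treated-group mean minus the DMSO control mean (n=844), in percentage points. This mapping covers compounds with 5-character plate codes.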

Structure (SMILES)	startle
COc1ccc(C(CN(C)C)C2(O)CCCCC2)cc1 (stereo unspecified) [Venlafaxine hydrochloride]	-6.7
